Among the test systems are DU-145 prostate; K-562 leukemia; MALME-3M melanoma; MDA-MB-231 breast; RXF 393 renal; SF-268 CNS; SF-295 CNS; SF-539 CNS; UACC-257 melanoma; M14 melanoma.
What all share (assay): NCI-60 one-dose screen, 48 h (100 = growth as untreated, 0 = no growth, -100 = all killed)
Common to all, as to details: 10 µM unless noted

Each structure is given as a SMILES string. The panel holds about 83,000 compounds, 20% with a hit somewhere; the sample as a whole holds those more often.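 Plates (96-well) were seeded with cells, treated with compound at one concentration, and incubated for 48 hours before percent growth was determined.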 Unmarked numbers belong to inactive results. Calls of active or inactive are those of the source. Rule for the calls: active = growth percent below 10; inactive = the rest.

On to `Cc1ccc(C2=Nn3c(nnc3-c3ccccc3)SC2)cc1`, for which the growth is 22.2% in the test on DU-145 prostate; 15.7% in the test on K-562 leukemia; 59.5% in the test on MALME-3M melanoma; 51.4% in the test on MDA-MB-231 breast; -6.84% (active) in the test with RXF 393 renal; 49.5% in the test with SF-268 CNS. The growth in the test with SF-295 CNS is 10.4%; in the test on SF-539 CNS it was 11.2%; in the test on UACC-257 melanoma, 55.5%; in the test on M14 melanoma, 12.2%.
As for `Cn1cc(-c2nc(N)nnc2-c2c[nH]c3ccc(Br)cc23)c2cc(Br)ccc21`, the growth with DU-145 prostate was 64.8%; in the test with K-562 leukemia, 12.2%; in the test on MALME-3M melanoma, 43%; in the test with MDA-MB-231 breast, 62.5%; in the test with RXF 393 renal, 39.8%; in the test with SF-268 CNS, 61.3%. Besides, the growth in the test on SF-295 CNS is 11.7%; in the test with SF-539 CNS, 43.8%; with UACC-257 melanoma it was 82.9%; in the test with M14 melanoma, 20.7%.
In the case of `CN1CCN(c2nc(-c3csc(-c4ccccc4)n3)cc3ccccc23)CC1`, the growth is 30.8% in the test with DU-145 prostate; -35.1% (active) in the test on K-562 leukemia; 49% in the test with MALME-3M melanoma; 38.4% in the test on MDA-MB-231 breast; -4.62% (active) with RXF 393 renal; 53% in the test with SF-268 CNS. Also, the growth is 74.7% with SF-295 CNS, 57.5% in the test on SF-539 CNS, 46.6% in the test with UACC-257 melanoma and -70.8% (active) with M14 melanoma.
On to `Clc1ccc(N/N=c2/oc3ccccc3cc2-c2cc3ccccc3[nH]2)cc1`, for which the growth with DU-145 prostate is 88.6%; in the test on K-562 leukemia it was 67%; in the test with MALME-3M melanoma it was 55.3%; in the test with MDA-MB-231 breast, 67.1%; in the test with RXF 393 renal, 76%; in the test with SF-268 CNS it was 85.1%. Further, the growth in the test on SF-295 CNS is 71%; with SF-539 CNS, 87.3%; in the test on UACC-257 melanoma, 84.1%; with M14 melanoma, 66.5%.
As for `CS(=O)(=O)Nc1cc(-c2ccc3ncc(C#N)c(NCc4ccccc4)c3c2)cnc1Cl`, the growth with DU-145 prostate is 8.12% (active); in the test on K-562 leukemia, 9.74% (active); with MALME-3M melanoma, -38.7% (active); in the test with MDA-MB-231 breast it was -51.8% (active); in the test on RXF 393 renal it was -46.6% (active); in the test on SF-268 CNS it was -4.76% (active). The growth is -32.3% (active) in the test with SF-295 CNS, -42.6% (active) in the test with SF-539 CNS, 1.36% (active) in the test with UACC-257 melanoma and -9.52% (active) in the test with M14 melanoma.
As for `CNC(=O)c1cc(-n2ccc3cc(NC(=O)Nc4ccc(N5CCOCC5)c(C(F)(F)F)c4)ccc32)ccn1`, the growth in the test on DU-145 prostate was 54.9%; with K-562 leukemia, 4.09% (active); with MALME-3M melanoma it was 82%; in the test on MDA-MB-231 breast, 45.4%; with RXF 393 renal, -27.5% (active); in the test on SF-268 CNS, 72.6%. The growth in the test on SF-295 CNS was 12.3%; in the test with SF-539 CNS, 23.3%; with UACC-257 melanoma it was 56.8%; in the test on M14 melanoma it was 23.6%.
Regarding `COCCNc1ccc2ncc(C#Cc3cncc(C(=O)Nc4ccc(CN5CCN(C)CC5)c(C(F)(F)F)c4)c3)n2n1`, the growth in the test with DU-145 prostate is -32.4% (active); in the test with K-562 leukemia, 1.22% (active); in the test on MALME-3M melanoma it was -69.7% (active); with MDA-MB-231 breast, -15% (active); in the test on RXF 393 renal, -84.3% (active); with SF-268 CNS, -55% (active). Also, the growth in the test on SF-295 CNS is -13.9% (active); in the test with SF-539 CNS it was -77% (active); with UACC-257 melanoma it was -46.4% (active); in the test with M14 melanoma it was -86.2% (active).
For the compound `CCc1cccc(NC(=O)CNc2cc(S(=O)(=O)N(C)C)cc(C)c2C)c1`, the growth was 80.3% with DU-145 prostate; 85% with K-562 leukemia; 106% with MALME-3M melanoma; 78% in the test on MDA-MB-231 breast; 37.7% with RXF 393 renal; 75% in the test on SF-268 CNS. In addition, the growth is 91.6% in the test with SF-295 CNS, 90.7% in the test with SF-539 CNS, 101% in the test on UACC-257 melanoma and 100% with M14 melanoma.
For the compound `O=C(CSc1nc2ccccc2c(=O)n1-c1ccccc1)Nc1cccc(C(=O)/C=C/c2ccccc2)c1`, the growth was 94.8% with DU-145 prostate; 70.1% in the test on K-562 leukemia; 101% with MALME-3M melanoma; 94.3% in the test with MDA-MB-231 breast; 83.1% in the test on RXF 393 renal; 94.8% in the test on SF-268 CNS. Moreover, the growth is 98% with SF-295 CNS, 98.8% with SF-539 CNS, 99.8% in the test on UACC-257 melanoma and 97.5% in the test on M14 melanoma.
Turning to `Nc1nc(Nc2ccccc2SSc2ccccc2Nc2nc(N)nc(-c3ccccc3)n2)nc(-c2ccccc2)n1`, the growth in the test with DU-145 prostate is 69.4%; in the test on K-562 leukemia, 62.6%; in the test with MALME-3M melanoma, 104%; in the test with MDA-MB-231 breast, 62.6%; in the test with RXF 393 renal it was 50.2%; with SF-268 CNS, 49%. Moreover, the growth in the test on SF-295 CNS is 26.1%; in the test with SF-539 CNS, 96.2%; with UACC-257 melanoma, 108%; in the test on M14 melanoma it was 91.9%.
Regarding `C=CC(=O)N1CCC=C(c2cc3c(N[C@H](C)c4ccccc4)ncnc3[nH]2)C1`, the growth was 42.9% in the test on DU-145 prostate; 37% with K-562 leukemia; 101% in the test on MALME-3M melanoma; 44.4% with MDA-MB-231 breast; -17% (active) in the test on RXF 393 renal; 60.1% with SF-268 CNS. The growth in the test on SF-295 CNS is 72%; with SF-539 CNS it was 74.6%; with UACC-257 melanoma it was 87.4%; in the test on M14 melanoma, 85.9%.
In the case of `COc1ccc(S(=O)(=O)NCCCNc2nccc(-c3cn(C(C)(C)C)nc3-c3ccc(Cl)c(OC)c3)n2)cc1`, the growth in the test on DU-145 prostate is 72.3%; in the test on K-562 leukemia, 59.7%; in the test with MALME-3M melanoma, 92.7%; with MDA-MB-231 breast, 43.8%; in the test with RXF 393 renal, -0.734% (active); with SF-268 CNS, 57.9%. The growth was 91.2% with SF-295 CNS, 89.8% with SF-539 CNS, 104% in the test with UACC-257 melanoma and 92.8% in the test on M14 melanoma.
As to `O=C(Nc1nc2ccc([N+](=O)[O-])cc2s1)Nc1ccccc1Cl`, the growth in the test on DU-145 prostate was 40.2%; in the test with K-562 leukemia, 20.6%; with MALME-3M melanoma, 12.1%; with MDA-MB-231 breast it was 47.5%; with RXF 393 renal, 49.2%; with SF-268 CNS it was 41.7%. In addition, the growth with SF-295 CNS was 48.5%; with SF-539 CNS, 54.7%; with UACC-257 melanoma it was 23.2%; in the test with M14 melanoma it was 45.1%.
As for `COc1ccc(NCc2cn(-c3ccc(C(=O)O)cc3)nc2-c2cc(C(F)(F)F)cc(C(F)(F)F)c2)cc1`, the growth in the test with DU-145 prostate is 103%; with K-562 leukemia, 90.5%; in the test with MALME-3M melanoma, 86.8%; in the test with MDA-MB-231 breast, 101%; in the test on RXF 393 renal it was 111%; with SF-268 CNS, 99.2%. The growth in the test with SF-295 CNS is 102%; with SF-539 CNS, 86.5%; in the test with UACC-257 melanoma, 105%; in the test with M14 melanoma it was 96.4%.
As to `COc1cc(-c2nn(C(C)(C)C)cc2-c2ccnc(NCCCNS(=O)(=O)c3ccccc3)n2)ccc1Cl`, the growth was 67.2% with DU-145 prostate; 40.7% in the test with K-562 leukemia; 84% in the test on MALME-3M melanoma; 49.3% in the test on MDA-MB-231 breast; -1.53% (active) in the test with RXF 393 renal; 58.2% with SF-268 CNS. Also, the growth with SF-295 CNS is 83.1%; in the test on SF-539 CNS, 83.7%; in the test with UACC-257 melanoma it was 95.1%; with M14 melanoma it was 96.1%.

The values are drawn from PubChem BioAssay (NCI).
